# The list is not random: actives were taken first. Their share in the collection is about 4.6%.
# TIM10 inh: growth inhibitors of isogenic TIM10 control yeast, primary screen, counter-screen for tim10-1 yeast inhibitor project, luminescence, uHTS; S. cerevisiae TIM10 strain growth, BacTiter-Glo luminescence, 24 h; inhibition, % at 10 µM; actives 1.4% (n = 330,000);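 active = inhibition of 40% or more at the single tested concentration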;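 also: wild-type TIM10 isogenic control strain grown at permissive 25 °C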
# SKKanGAS inh: S. pyogenes SKKanGAS growth inhibitors in kanamycin, primary screen, streptokinase expression inhibitor project, SKKanGAS strain, BacTiter-Glo luminescence. inhibition, % at 7.5 µM. actives 1.3% (n = 300,000). 6 h. AID 1662, 2009;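 active = mean replicate score, as percent of positive control median, at least 50; inconclusive = mean below 50 but one replicate at or above 50; inactive = mean and every replicate below 50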;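 also: strain carries kanamycin resistance gene driven by streptokinase promoter and grows in 40 µg/ml kanamycin; loss of luminescence reflects streptokinase promoter inhibition or plain growth inhibition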
# tim23-1 inh: growth inhibitors of tim23-1 mutant yeast, primary screen, luminescence, uHTS | actives 1.3% (n = 330,000) | inhibition, % at 20 µM | S. cerevisiae tim23-1 growth, BacTiter-Glo luminescence, 24 h;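 active = growth inhibition of the mutant yeast at or above 50%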;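 also: temperature-sensitive mutant grown at 25 °C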
# NALP3 yeast inh: NALP3 inflammasome inhibitors in reconstituted yeast, primary screen, luminescence, uHTS. AID 2825, 2010. inhibition, % at 10 µM. Yeast reconstituted NLRP3/ASC/caspase-1, beta-gal luminescence, 24 h. actives 0.39% (n = 330,000);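 active = inhibition of 50% or more; inactive = inhibition below 50%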
# tim10-1 inh: growth inhibitors of tim10-1 mutant yeast, primary screen, luminescence, uHTS; S. cerevisiae tim10-1 ts strain growth, BacTiter-Glo, 24 h; inhibition, % at 20 µM; actives 2.2% (n = 330,000); AID 463190, 2010;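 active = inhibition of at least 40%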;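 also: mutant grown at 25 °C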
# tim10-1 confirm: growth inhibitors of tim10-1 mutant yeast, confirmation, single concentration, luminescence, S. cerevisiae. actives 56% (n = 7,400). inhibition, % at 20 µM. S. cerevisiae tim10-1 ts strain growth, BacTiter-Glo, 24 h. shares compounds with tim10-1 inh. AID 463213, 2010;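 active = inhibition of yeast growth at or above a set limit in either of two repeat tests at 20 µM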;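 also: tim10-1 mutant grown at permissive 25 °C to find synthetic lethal compounds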
# Hits are given with their value; i = inactive; ? = inconclusive; nt = no result given.
SMILES,TIM10 inh,SKKanGAS inh,tim23-1 inh,NALP3 yeast inh,tim10-1 inh,tim10-1 confirm
Cn1cccc1-c1cc(C(=O)N/N=C/c2ccccc2Cl)[nH]n1,i,i,i,i,i,nt
COc1ccc(-n2c(SCC(=O)Nc3ccc4c(c3)OCO4)nc3ccccc3c2=O)cc1,i,i,i,i,40,i
O=C(c1cc2ccccc2cc1O)N1CCN(c2cccc(Cl)c2)CC1,i,i,i,i,47,30
Cc1ccc(Cl)c(OC(=O)C2CSC3(C)CCC(=O)N23)c1 (configuration not stated),i,i,i,i,40,i
COc1ccc(C2C(=O)N(CCc3ccccc3)CC(=O)N2C2CCCC2)cc1 (configuration not stated),i,i,i,i,44,29
Cc1ccc(CNC(=O)c2ccc(C)c(S(=O)(=O)N3CCCCC3)c2)cc1,i,nt,i,i,i,nt
COc1ccccc1C(CNC(=O)c1oc2ccccc2c1C)N1CCCC1 (configuration not stated),i,nt,i,i,i,nt
Cc1ccc(S(=O)(=O)N2CCOCC2)cc1C(=O)Nc1nc(-c2cccnc2)cs1,i,i,i,i,i,nt
O=C(c1ccc(Oc2ccccc2)cc1)c1nc2c(n1O)CCCC2,i,i,i,i,41,i
Cc1cc(C(=O)COc2cccnc2[N+](=O)[O-])c(C)n1Cc1cccs1,i,i,i,i,i,nt
Clc1ccc(C2=CC(c3ccco3)n3ncnc3N2)cc1 (configuration not stated),i,i,i,i,43,33
COc1ccc2c(c1O)C(=O)c1ccccc1C2=O,i,i,i,i,i,nt
CC(C)C(=O)NC(=S)N(Cc1ccccc1)Cc1ccccc1,i,i,i,i,41,i
O=C(Cc1ccc(Cl)cc1)Nc1cccc(S(=O)(=O)N2CCCCC2)c1,i,nt,i,i,i,nt
Cc1ccccc1OCCC(=O)Nc1ccccc1C(=O)NC1CC1,i,i,i,i,i,nt
Cc1ccc(C(=O)NCC(=O)N(C)Cc2ccc(Cl)cc2Cl)s1,i,nt,i,i,i,nt
O=C1/C(=C\c2ccc(-c3ccccc3[N+](=O)[O-])o2)C(c2ccccc2)=NN1c1ccccc1,i,i,i,i,i,nt
COc1ccc(Cl)cc1NC(=S)NCc1ccco1,i,i,i,i,55,36
O=C(CSc1ccccn1)N/N=C/c1ccccc1[N+](=O)[O-],i,i,i,i,i,nt
CN(CC(=O)Nc1ccc(S(=O)(=O)N2CCCC2)cc1)Cc1ccc(Cl)cc1Cl,i,i,i,i,46,i
Cc1cccc(Nc2ncnc3ccc(Br)cc23)c1,i,i,i,i,i,nt
COc1cccc(NC(=O)c2ccccc2Oc2ccccc2)c1,i,i,i,i,i,nt
COC(=O)c1ccc(NC(=O)CN2CCN(CC#N)CC2)cc1,i,i,i,i,i,nt
CCCCN(C(=O)c1cnccn1)c1c(N)n(CCC)c(=O)[nH]c1=O,i,nt,i,i,i,nt
COc1ccc2[nH]c3c(=O)n4c(nc3c2c1)SCCC4,i,i,i,i,40,39
SMILES,TIM10 inh,SKKanGAS inh,tim23-1 inh,NALP3 yeast inh,tim10-1 inh,tim10-1 confirm
S=C(Nc1ccc(Nc2ccccc2)cc1)NC1CCCCCC1,i,i,i,i,43,38
COc1cc2nc(N(CCCN(C)C)C(=O)c3ccc(S(=O)(=O)N4CCc5ccccc54)cc3)sc2cc1OC,i,i,i,i,i,nt
CCCC(=O)Oc1ccc(C2NC(=O)c3ccccc3O2)cc1OC (configuration not stated),i,i,i,i,i,nt
CSc1nc(N(C)C)nc(N2CC(=O)N(CCNS(=O)(=O)c3ccc(C)cc3)C2=N)n1,i,i,i,i,i,nt
COc1ccc(OC)c(NC(=O)C2CC(=O)N(Cc3ccco3)C2)c1 (configuration not stated),i,nt,i,i,i,nt
C[C@H]1CCC(=O)N([C@H](CSc2ccc(Br)cc2)Cc2ccccc2)CC1,i,nt,i,i,i,nt
S=C(NCCC(c1ccccc1)c1ccccc1)Nc1ccc(Cl)cc1,i,117,i,i,55,i
C=CCNC(=S)Nc1c(N)n(C)c(=O)n(C)c1=O,i,i,i,i,i,nt
COc1cc(-c2nc3cc(C)ccn3c2NC2CCCCC2)ccc1-c1ccc(C(C)=O)cc1,i,i,i,i,40,i
CC(C)(C)OC(=O)C[C@@H]1C/C=C\C[C@H](CC(=O)NCCO)C(=O)NC[C@@H](c2ccccc2)OC1=O,i,nt,i,i,i,nt
Cn1ncc2c(Nc3ccc(Cl)c(Cl)c3)ncnc21,i,?,i,i,i,nt
Cc1ccc(N2CC(C(=O)OCC(=O)NNC(=O)c3ccccc3)CC2=O)cc1 (configuration not stated),i,i,i,i,i,nt
Cc1cccc(OCc2nnc(SC(C)C(=O)Nc3ccc(N4CCOCC4)cc3)o2)c1 (configuration not stated),i,nt,i,i,i,nt
O=C(NC(=S)NCCc1ccc(Cl)cc1)c1ccco1,i,i,i,i,48,i
O=C(Oc1c(-c2ccccc2)c(=O)n2c3c(cccc13)CC2)c1ccco1,i,i,i,i,46,i
Cc1ccccc1NC1=C(Cl)C(=O)OC1OC(=O)c1ccccc1C (configuration not stated),i,i,i,i,40.2,i
CCOC(=O)c1cnc2c(OC)cccc2c1N1CCN(c2ccccn2)CC1,i,i,i,i,48,i
O=C(NC1CCCC1)c1cccc(Cl)c1,i,i,i,i,i,nt
Cc1cccc(Nc2cc(C)nc3ccccc23)c1,i,i,i,i,i,nt
CC(O)(CS(=O)(=O)Cc1ccc(Cl)cc1)C(=O)Nc1cccc(C(F)(F)F)c1 (configuration not stated),i,i,i,i,i,nt
Cc1sc2ncnc(SCC(=O)N3CCC(c4noc5ccc(F)cc45)CC3)c2c1C,i,i,i,i,50,i
FC(F)(F)COc1ccc(-c2nnc(SCc3ccccc3)o2)cn1,i,i,i,i,i,nt
O=C(N/N=C/c1ccccn1)c1cc(-c2ccc(Br)cc2)nc2ccccc12,i,107,i,i,44,i
Cc1cc(O)c(C(=O)/C=C/c2ccccc2Br)c(=O)o1,i,i,i,i,46,i
Brc1ccccc1-c1nnc2sc(-c3ccc4c(c3)OCCO4)nn12,i,i,i,i,48.8,i
Cc1ccc(-n2c(Cc3ccccc3)n[nH]c2=S)cc1,i,i,i,i,40,i
Cc1cc(C)c(OCC(=O)Nc2ccccc2N2CCOCC2)c(C)c1,i,i,i,i,46,32
CCNC(=S)NNC(=O)c1ccc(OC)cc1,i,i,i,i,i,nt
COc1ccc(CCC(=O)NC(C)c2ccccc2)cc1OC (configuration not stated),i,i,i,i,i,nt
O=C(N/C(=C/c1ccc(Br)cc1)C(=O)N1CCCC1)c1cccs1,i,i,i,i,46.0,i

# High-throughput results as filed in PubChem BioAssay.
